From PubChem BioAssay AID434982 (The Scripps Research Institute Molecular Screening Center, 2010)
In all, about 15,000 compounds went through this assay and about 60 (0.4%) were called active. The sample as a whole holds a higher share of actives than the screen did. Unmarked numbers belong to inactive results. Cut-off read from the data, not from the text of the source: active = activation above about 2.2%; inactive = the rest.

test: agonists of NOTCH signaling (AID 434982); details: NOTCH signaling luciferase reporter cells, luminescence; at 2.5 µM; hits give high values

With Cc1nc2ccccn2c1C(=O)N/N=C/c1cn(-c2ccccc2)nc1-c1cccs1 as the compound, how does the activation read?
Its activation is -0.2%.

Which activation does the source give for Cc1noc(C)c1C(=O)c1c(C)[nH]n(-c2ccccc2)c1=O here?
Its activation is 0.14%.

For CCOC(=O)/C(C#N)=C/N=C(N/N=C/c1cccs1)SC, which activation is on record?
The activation was -0.19%.

With CCCCCCCN=C(C)c1ccccc1O as the compound, how does the activation read?
Its activation is -0.3%.

With CC(=O)Nc1ccc(S(=O)(=O)NNc2c(Cl)cncc2Cl)cc1Cl as the compound, how does the activation read?
The activation was -0.55%.

With CC(=O)Nc1ccc(F)cc1F as the compound, how does the activation read?
Its activation is 3.83% (active).

Which activation does the source give for Cc1cc(C)nc(NC(=S)c2ccc(NC(=O)/C=C/C(=O)O)cc2)n1 here?
The activation was -0.56%.

For CSc1ccc(Br)cc1, which activation is on record?
Its activation is 0.1%.

With N/C(=N\OCc1noc(-c2ccsc2)n1)c1ccc(C(F)(F)F)cc1 as the compound, how does the activation read?
The activation was -0.33%.

With COCCCN/C(SCc1c(F)cccc1Cl)=C(\C#N)C(N)=O as the compound, how does the activation read?
Its activation is 0.49%.

Which activation does the source give for COC(OC)c1ccc(C#N)c(SCC(=O)Nc2ccc(C(F)(F)F)cc2)n1 here?
The activation was -0.25%.

Which activation does the source give for COC(=O)c1noc(C)c1-c1ccnn1C(=O)c1ccc(Cl)cc1 here?
The activation was 0.11%.

For N#CC(C#N)=Cc1cccn1-c1ccc(C(F)(F)F)cc1, which activation is on record?
Its activation is -0.29%.

Which activation does the source give for Cc1noc(C)c1C(=O)Oc1cccc2cccnc12 here?
The activation was 0.63%.

Which activation does the source give for O=C(c1ccc(C#Cc2ccccc2)o1)N1CCCCC1 here?
Its activation is -0.2%.

Which activation does the source give for COC(=O)C(C#N)c1ccc(C(F)(F)F)cc1[N+](=O)[O-] (stereo not given) here?
The activation was -0.67%.

With CC(C)c1ccc(NNS(=O)(=O)c2ccc(Cl)c(Cl)c2)cc1 as the compound, how does the activation read?
The activation was -0.45%.

For O=C1C=C(c2ccccc2)CN(C2CCCCC2)C1=O, which activation is on record?
The activation was -1.07%.

Which activation does the source give for N#C/C=C/c1ccc(C(F)(F)F)cc1[N+](=O)[O-] here?
The activation was -0.41%.

With Cn1cc(Br)c(-c2cccc(NC(=O)c3ccccc3Cl)c2)n1 as the compound, how does the activation read?
The activation was -0.38%.

Which activation does the source give for COc1ccc(NC(=S)Nc2ccc(F)cc2F)c([N+](=O)[O-])c1 here?
The activation was -0.83%.

With c1ccc(C2=NCCN=C2c2ccccc2)cc1 as the compound, how does the activation read?
The activation was 0.16%.

For CC(C)(C)c1cc(C(=O)/C=C2/NC(=O)CS2)no1, which activation is on record?
Its activation is 0.5%.

For Cn1/c(=N\N=C2CCCCC2)sc2ccccc21, which activation is on record?
Its activation is 0.03%.

With COc1ccc(CCNC(=O)c2ccccc2-c2ccccc2C(=O)O)cc1OC as the compound, how does the activation read?
Its activation is -0.75%.

For Cc1nc(-c2nnc(SCC(=O)c3ccc(F)cc3)n2C)cs1, which activation is on record?
The activation was -0.64%.

For COC(=O)/C(=C/c1ccccc1)c1ccccc1, which activation is on record?
Its activation is -0.19%.

Which activation does the source give for CC(=O)Nc1ccc(NC(=O)c2cc(C)ccc2[N+](=O)[O-])c(C)c1 here?
Its activation is -0.09%.

With OC(COc1ccc(Cl)c(Cl)c1)CN1CCC(Nc2nccc(C(F)(F)F)n2)CC1 (stereo not given) as the compound, how does the activation read?
The activation was -0.76%.

For CCOC(=O)c1cc(CC)sc1NC(=O)c1cccnc1Oc1ccccc1, which activation is on record?
Its activation is 0.22%.

With COC(=O)C1=C(NNc2ncc(Cl)cc2C(F)(F)F)CSC1 as the compound, how does the activation read?
Its activation is -0.05%.

Which activation does the source give for N#C/C(=C\c1cccs1)C(=O)NCCc1c[nH]c2ccccc12 here?
Its activation is 0.42%.

With Cc1ccc(/C=c2\sc3nc4ccccc4n3c2=O)o1 as the compound, how does the activation read?
The activation was -0.36%.

For O=C(CSc1nnc(-c2ccncc2)o1)N1CCc2ccccc21, which activation is on record?
Its activation is -0.94%.

Which activation does the source give for CCN=C(NCC)Nc1ccc(Cl)cc1 here?
The activation was -0.99%.

Which activation does the source give for CC(=O)N1C=CC(c2c[nH]c3ccccc23)C=C1 here?
The activation was -0.43%.

Which activation does the source give for O=C(CN1CCOCC1)NNC(=O)c1cccs1 here?
The activation was -0.03%.

For NNC(=O)c1csc(-c2ccc(C(F)(F)F)cn2)n1, which activation is on record?
The activation was -0.19%.

For CCOC(=O)C(=CNc1ccc2n[nH]nc2c1)C(=O)OCC, which activation is on record?
Its activation is -0.78%.

With CCOC(=O)c1sc(SCCS(=O)(=O)c2ccc(Cl)cc2)c(C#N)c1-c1ccccc1 as the compound, how does the activation read?
The activation was -0.58%.

Which activation does the source give for CCOC(=O)/C(C#N)=C/NNc1c(C)csc1C(=O)OC here?
The activation was 0.05%.

For Cc1nc(-c2ccccc2)sc1-c1nnc(C2CC2)o1, which activation is on record?
Its activation is -0.45%.

With CC1=NOC(=O)/C1=C\c1ccccc1 as the compound, how does the activation read?
The activation was -0.92%.

With CC(=O)Nc1cccc([N+](=O)[O-])c1 as the compound, how does the activation read?
Its activation is 6.11% (active).

For CSc1sc(C(=O)Nc2cccc(Cl)c2)c(-c2cccs2)c1C#N, which activation is on record?
Its activation is -0.76%.

Which activation does the source give for Cc1ccc(S(=O)(=O)NC(=O)NNc2ncnc3scc(-c4ccccc4)c23)cc1 here?
The activation was -0.88%.

For O=C(/C(=N\N=C\c1ccc2c(c1)OCO2)c1ccccc1)c1ccccc1, which activation is on record?
Its activation is -0.24%.

With O=C(NC(=O)C1CCN(c2ncccc2[N+](=O)[O-])CC1)Nc1ccc(Cl)cc1 as the compound, how does the activation read?
The activation was 0.44%.

With O=C(Nc1ccccc1)N1CCN(c2ncnc3sccc23)CC1 as the compound, how does the activation read?
The activation was -0.57%.

With CC1CN(c2ccc(NC(=S)NCc3cccs3)cc2)CC(C)O1 (stereo not given) as the compound, how does the activation read?
Its activation is -0.73%.

Which activation does the source give for CCOC(=O)/C=C(/Nc1ccccc1SC)c1ccccc1 here?
Its activation is -0.36%.

For COC(=O)c1c(C(=O)OC)c2n(c1C)CCS2, which activation is on record?
Its activation is 3.54% (active).

For N#C/C(=C\C=C\c1ccccc1)c1nc2ccccc2[nH]1, which activation is on record?
Its activation is -5.39%.

Which activation does the source give for Cc1ccc(OC(=O)c2cccc([N+](=O)[O-])c2)c(Br)c1 here?
The activation was 0.36%.

For N#Cc1cc([N+](=O)[O-])c(N2CCCC2)cc1N1CCCC1, which activation is on record?
The activation was -0.6%.

For N#Cc1ccc(Oc2ccc(Cl)cc2)c([N+](=O)[O-])c1, which activation is on record?
The activation was -0.29%.

Which activation does the source give for N#Cc1c(-c2ccccc2)c(-c2ccccc2)n[nH]c1=O here?
The activation was -0.27%.

For O=S(=O)(NC1Cc2ccccc2C1)c1ccc(-c2csnn2)cc1, which activation is on record?
The activation was -0.03%.

For COc1ccc(C(=O)NNC(=O)c2c(OC)cc(C(F)(F)F)cc2C(F)(F)F)cc1, which activation is on record?
The activation was 0.11%.

With Cc1c(NC(=S)Nc2ccccc2)c(=O)n(-c2ccccc2)n1C as the compound, how does the activation read?
Its activation is -0.19%.

With O=C(O)CC1(CC(=O)Nc2ccccc2-n2cccn2)CCCCC1 as the compound, how does the activation read?
Its activation is -0.3%.

For Cc1cc(C(=O)NCCNS(=O)(=O)c2ccc(Cl)cc2)c(C)o1, which activation is on record?
The activation was -0.14%.

Which activation does the source give for O=C1c2cc(S(=O)(=O)Oc3ccccc3)ccc2-c2ccc(S(=O)(=O)Oc3ccccc3)cc21 here?
The activation was -1.18%.

Which activation does the source give for Cn1c(S(=O)(=O)O)nc2ccccc21 here?
Its activation is -0.35%.

With Oc1ccccc1C=Nc1ccc(F)cc1 as the compound, how does the activation read?
Its activation is -0.14%.
